Screens from PubChem BioAssay.
In the library only some 17% were active in any assay of this set; here they are far more common.
TDP1 block: inhibitors of human tyrosyl-DNA phosphodiesterase TDP1; recombinant TDP1, AlphaScreen DNA substrate cleavage; Potency, µM (doses to about 130 µM), hits mostly inhibitors; hit rate 0.28% among 350,000; AID 485290; also: nearly all actives have a fitted effect of over 40% in size
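Recombinant E. coli-expressed Tdp1 (1 nM) preincubated with compound 15 min at RT, then 5'-biotin/3'-phosphotyrosine-FITC DNA substrate (15 nM) added for 5 min. AlphaScreen beads (10 ug/ml) added, 10 min RT; tyrosine-FITC cleavage read as signal loss.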
ClpP mod: qHTS Assay for Activators of ClpP. ATP-dependent Clp protease proteolytic subunit (Bacillus subtilis (strain 168)), P80244. purified B. subtilis ClpP, FRET peptide cleavage, 20 min. Potency, µM (top dose mostly 57.5 µM). hit rate 1.9% among 340,000. AID 651965, 2013; active = well fitted falling curve with a large enough effect; inconclusive = small, poorly fitted or top-dose-only effect; inactive = no such curve, though single readings can be large or run the other way; also: the source files actives as falling curves though it sought activators and does not explain the sign; nearly all actives have a fitted effect of over 65% in size
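Purified B. subtilis ClpP, 10 microg/mL final in Tris/HCl pH8 with KCl, BSA, glycerol and Tween-20, cleaved an Abz/nitrotyrosine-quenched decapeptide. Fluorescence (ex 320, em 430) was read at 0 and 20 min at room temperature. Delta was normalized to 5.8 microM ADEP and DMSO/no-enzyme controls.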
TDP1 cell CPT: DT40-hTDP1 cell growth loss with CPT | hit rate 12% among 420,000 | chicken DT40 Tdp1-/-;hTDP1 cells + 20 nM CPT, ATP luminescence, 48 h | Potency, µM (top dose mostly 46.2 µM), usual class: inhibitors; also: nearly all actives have a fitted effect of over 55% in size
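Chicken DT40 Tdp1-/- cells stably complemented with human TDP1 were seeded at 400 cells/well in medium containing 20 nM camptothecin, exposed to pin-transferred compounds, and grown at 37 °C for at least 48 hr. Viability was read as ATP luminescence.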
TDP1 cell noCPT: qHTS for Inhibitors of human tyrosyl-DNA phosphodiesterase 1 (TDP1): qHTS in cells in absence of CPT; Potency, µM (doses to about 46.2 µM), most hits filed as inhibitors; hit rate 15% among 420,000; DT40 Tdp1-/- hTDP1 cells, no CPT, ATP luminescence, 48 h; also: nearly all actives have a fitted effect of over 55% in size
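No-CPT arm: Tdp1-/-;hTDP1 DT40 cells (400/well) plus compounds, incubated ≥48 hr at 37 °C. Readout CellTiter-Glo luminescence.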
Hits are given with their value; - = inactive; ? = inconclusive; . = no result given; [ ] = remark or other dose. Unless noted, calls follow the shape of the dose curve; as a rule, active = well fitted curve in the direction sought with a large enough effect; inconclusive = small, poorly fitted or top-dose-only effect, or another doubt; inactive = no such curve, though single readings can be large; an effect the other way counts as inactive or inconclusive.

SMILES	TDP1 block	ClpP mod	TDP1 cell CPT	TDP1 cell noCPT
C=CCn1c(C)cc(C(=O)COC(=O)c2cncc(Br)c2)c1C	-	-	18.4µM	?
Cc1oc(-c2cccc(Cl)c2)nc1CS(=O)(=O)CC(=O)NCc1ccco1	-	-	-	-
COc1ccc(-c2cc(C(C)=O)c(C)n2CCC(=O)Nc2ccc(C)c(Cl)c2)cc1	-	-	15µM	18µM
C=CC[C@@H](CC(=O)N[C@H](CO)Cc1ccccc1)C(=O)N[C@@H](COC(=O)[C@@H](CC=C)CC(=O)OC(C)(C)C)Cc1ccccc1	-	-	16µM	?
CN[C@H](CC(C)C)C(=O)N[C@H]1C(=O)N[C@@H](CC(N)=O)C(=O)N[C@H]2C(=O)N[C@H]3C(=O)N[C@H](C(=O)N[C@@H](C(=O)O)c4cc(O)cc(O)c4-c4cc3ccc4O)[C@H](O)c3ccc(c(Cl)c3)Oc3cc2cc(c3O[C@@H]2O[C@H](CO)[C@@H](O)[C@H](O)[C@H]2O[C@H]2C[C@](C)(N)C(O)[C@H](C)O2)Oc2ccc(cc2Cl)[C@H]1O (stereo partly specified)	.	.	-	-
O=C1CNC(=S)N1C(CO)c1ccccc1 (stereo unspecified)	.	.	-	-
O=C1CC(=C(c2ccccc2)c2ccccc2)C(=O)N1CCCCN1CCN(c2ccccc2)CC1	-	-	15µM	9.2µM
COc1cccc(-c2nc(CS(=O)(=O)CC(=O)NCc3ccc(C)cc3)c(C)o2)c1	-	-	23µM	?
COc1cccc(C(=O)N(Cc2nc(-c3ccc(Cl)cc3)no2)C(C)C)c1OC	-	-	18µM	21µM
N#Cc1nc(-c2ccc(F)cc2)oc1N1CCCC1	-	-	7.3µM	21µM
C=CCc1cccc(/C=N/NC(=O)CN2CCN(Cc3ccccc3)CC2)c1O	-	.	.	.
CCOc1ccc2nc(NCCCNC(=O)c3cc(OC)c(OC)c(OC)c3)c(C#N)cc2c1	.	-	13µM	16µM
COc1ccc(-n2c(SCC(=O)N/N=C(\C)c3cccnc3)nc3ccccc3c2=O)cc1	.	31.6µM	-	?
O=C1[C@H]2[C@@H](c3ccccc3)N[C@]3(CCCN(Cc4ccco4)C3=O)[C@H]2C(=O)N1Cc1ccccc1	.	-	?	?
COc1ccc(NC(=O)c2ccc3c(=O)n(Cc4ccco4)c(=S)[nH]c3c2)c(OC)c1	-	-	?	13µM
COc1ccc(-c2cc(C(=O)N/N=C(\C)c3cccnc3)c3ccccc3n2)c(OC)c1	-	-	10.3µM	13µM
CCC1(C)Cc2ccccc2-c2nc3n(c(=O)c21)CC(C(=O)O)S3 (stereo unspecified)	-	25.1µM	-	-
CCOc1ccccc1NC(=O)N1c2ccccc2Sc2ccccc21	.	-	?	25.9µM
COc1ccc(N(CC(=O)Nc2cc(C)cc(C)c2)S(=O)(=O)c2ccccc2[N+](=O)[O-])c(OC)c1	-	.	?	-
COC(=O)c1cnn(-c2ccc(C(=O)Nc3cccc(C(C)=O)c3)cc2)c1N	.	-	-	-
O=C1CC(c2ccccc2)=Nc2ccccc2N1	-	-	-	-
O=C(Oc1ccccc1)N1CCC2(CCCN(c3cccc(-c4ccccc4)c3)C2)CC1	.	.	-	?
CCOc1ccc(Nc2oc(/C=C/c3cc(OC)c(OC)c(OC)c3)nc2C#N)cc1	-	-	?	?
CCCCOc1ccc(C(=O)N2CCNC(=O)C2)cc1	-[0.0935 µM]	.	-	-
O=c1cc(-c2cccc(O)c2)oc2cc(O)ccc12	-	.	-	-
SMILES	TDP1 block	ClpP mod	TDP1 cell CPT	TDP1 cell noCPT
Cc1ccc2[nH]c(=O)c(CN(CCc3ccccc3)C(=O)N3CCOCC3)cc2c1	-	14.1µM	-	?
O=C(O)C1CC2C3CC(C(=O)O)C(C3)C2C1 (stereo unspecified)	.	-	-	-
CCc1cccc(CC)c1NC(=O)COC(=O)c1ccccc1-c1nc2ccccc2s1	-	?	21µM	16µM
CC(C)Nc1nc(Nc2ccc(C(N)=O)cc2)c2sccc2n1	.	-	26µM	?
COc1cccc(N=c2oc3cc(O)ccc3cc2C(=O)NCC2CCCO2)c1 (stereo unspecified)	-	.	?	20.6µM
OCCN(Cc1ccccc1)c1ncnc2sccc12	-	.	?	13µM
CCOC(=O)N/N=C1\CCc2ccccc21	-	32µM	-	-
COc1ccc(-c2nc3ccccc3n2Cc2ccccc2)cc1	-	-	18.4µM	8.2µM
CS(=O)c1ccccc1-c1nc(-c2cccc(Cl)c2)no1 (stereo unspecified)	-	.	?	16µM
COc1ccc(CCNC(=O)C(=O)NCC2CCCO2)cc1 (stereo unspecified)	-	-	-	-
CCOC(=O)CCc1c(C)nc2cc(-c3ccc(Cl)cc3)[nH]n2c1=O	-	?	-	-
CCC/C=C(\CCC)C(NC(=O)OCC(C)C)c1ccc(C(=O)OC)cc1 (stereo unspecified)	-	-	23µM	15µM
CC1CCC(NC(=O)COC(=O)c2ccco2)CC1 (stereo unspecified)	-	-	-	-
O=C(CN1C(=O)NC2(CCCC2)C1=O)Nc1nc(-c2ccc(F)c(F)c2)cs1	-	-	12µM	?
CC(C)C[C@@H](CN1CCC[C@H]1CN1C(=O)C(=O)NC[C@@H]1Cc1ccc(O)cc1)N1C[C@H](Cc2ccc(O)cc2)N(CC2CCCCC2)C(=O)C1=O	.	-	-	-
Cc1cc(C)c(C(N)=O)c(Nc2ccc(F)cc2)n1	.	-	-	-
O=C(O)c1cc(S(=O)(=O)N2CCCc3ccccc32)ccc1Cl	.	-	-	-
COc1ccc(OC)c(C2=Nn3c(nnc3-c3cccc(OC(C)C)c3)SC2)c1	-	-	13µM	11.6µM
O=C(NC(=O)c1cc([N+](=O)[O-])ccc1Cl)C1=C(N2CCCC2)COC1=O	-	-	?	-
Cc1ccc(S(=O)(=O)N2CC(C)N(C(=O)N3CCOCC3)C2C)cc1 (stereo unspecified)	.	-	-	-
Cc1ccc(NC(=S)C2=C(O)c3ccccc3N(C)S2(=O)=O)cc1	-	-	?	20.6µM
CS(=O)(=O)c1cccc(NC(=O)C2CC2)c1	-	.	-	-
c1cc2c(cc1C1CCCCC1)c1c3n2CCN[C@H]3CCC1	-	.	11µM	11µM
COc1ccc(-c2csc(NC(=O)CN3C(=O)NC4(CCCC4)C3=O)n2)cc1	.	-	-	-
Cc1noc2ncnc(Sc3ccc(Br)cc3)c12	-	-	2.6µM	9.2µM
SMILES	TDP1 block	ClpP mod	TDP1 cell CPT	TDP1 cell noCPT
COc1ccc(OC)c(NC(=O)COC(=O)CN(C)S(=O)(=O)c2ccc(C)cc2)c1	-	-	-	-
COc1cccc(C2C3=C(Nc4[nH]n(-c5ccccc5)c(=O)c42)c2ccccc2C3=O)c1 (stereo unspecified)	-	.	.	.
O=C(Nc1ccc(OC(F)(F)F)cc1)C1CCN(S(=O)(=O)c2ccc3[nH]c(=O)ccc3c2)CC1	-	-	-	?
O=C(O)C1C2C=CC(O2)C1C(=O)Nc1ccc(S(=O)(=O)Nc2ccccc2)cc1 (stereo unspecified)	-	-	15µM	?
Cn1cc(/C=C(\C#N)C(=O)Nc2ccccc2O)c2ccccc21	.	-	?	18.4µM
COc1cc(C(=O)N(Cc2cccnc2)Cc2cc3cc4c(cc3[nH]c2=O)OCCO4)cc(OC)c1OC	-	28µM	?	?
